A selection: hits, their analogues and other compounds. The true share with any hit is near 9.9%.
KDM4E inh = qHTS Assay for Inhibitors of Human Jumonji Domain Containing 2E (JMJD2E); JMJD2E catalytic domain, FDH-coupled NADH fluorescence (FDH is formaldehyde dehydrogenase); AID 2147, 2009; Potency, µM (titrated, usually from 57.1 µM), inactives show top-dose activity change, negative = inhibition, most hits filed as inhibitors; actives 1.6% (n = 230,000); Lysine-specific demethylase 4E (Homo sapiens), B2RXH2;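 further: 0% = wells with enzyme and -100% = buffer wells without enzyme; nearly all actives have a fitted effect of over 50% in size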
Target sequence (B2RXH2 1-337 limits assumed): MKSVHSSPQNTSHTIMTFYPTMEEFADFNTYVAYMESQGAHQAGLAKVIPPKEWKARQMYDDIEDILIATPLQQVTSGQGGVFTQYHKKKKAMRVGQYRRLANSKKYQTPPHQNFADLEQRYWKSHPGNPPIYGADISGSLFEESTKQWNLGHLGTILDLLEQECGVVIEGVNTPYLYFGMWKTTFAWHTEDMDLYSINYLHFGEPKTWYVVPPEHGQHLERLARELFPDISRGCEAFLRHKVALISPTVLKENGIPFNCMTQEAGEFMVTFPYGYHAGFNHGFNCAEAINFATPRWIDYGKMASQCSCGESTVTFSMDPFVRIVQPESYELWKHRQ
ALDH1A1 inh = qHTS Assay for Inhibitors of Aldehyde Dehydrogenase 1 (ALDH1A1) | Aldehyde dehydrogenase 1A1 (Homo sapiens), P00352 | Purified ALDH1A1, NADH fluorescence, propionaldehyde substrate | Potency, µM (doses to about 75.3 µM), without a hit: at the top dose activity, negative = inhibition, actives largely listed as inhibitors | actives 7.3% (n = 220,000) | AID 1030, 2008;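 further: plate controls were no enzyme wells and a reference inhibitor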
Tau fibril FP = qHTS for Inhibitors of Tau Fibril Formation, Fluorescence Polarization | Microtubule-associated protein tau (Homo sapiens), P10636 | K18 P301L tau heparin fibrillization, Alexa594 FP, 6 h | Potency, µM (series often up to 57.7 µM), for inactives: at the highest dose activity, negative = inhibition, usual class: inhibitors | actives 0.39% (n = 280,000) | AID 1468, 2008; active means well fitted curve in the direction sought with a large enough effect; inconclusive means small, poorly fitted or top-dose-only effect, or another doubt; inactive means no such curve, though single readings can be large; an effect the other way counts as inactive or inconclusive; further: nearly all actives have a fitted effect of over 55% in size
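Compound effects on tau fibrillization are measured by Alexa 594 fluorescence polarization (ex 555, em 632 nm). K18 P301L tau is used at 15 uM with 0.24 uM labeled tracer, and 20 uM heparin induces aggregation over 6 hr at 37 C.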
Tau fluor counter = Counterscreen qHTS for Inhibitors of Tau Fibril Formation, Fluorescence Polarization | tau K18 P301L Alexa594 fluorescence, heparin fibrillization | Potency, µM (highest dose often 57.7 µM), for inactives: at the top dose activity change, negative = decrease | actives 0.93% (n = 280,000) | AID 1463, 2008; active means well fitted curve in the direction sought with a large enough effect; inconclusive means small, poorly fitted or top-dose-only effect, or another doubt; inactive means no such curve, though single readings can be large; an effect the other way counts as inactive or inconclusive; further: nearly all actives have a fitted effect of over 55% in size
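Human K18 P301L tau (15 uM unlabeled plus 0.24 uM Alexa 594-labeled, final) in 100 mM sodium acetate pH 7 was mixed with compound and 20 uM heparin and incubated 6 hr at 37 C.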
HPGD block = qHTS Assay for Inhibitors of HPGD (15-Hydroxyprostaglandin Dehydrogenase) | 15-hydroxyprostaglandin dehydrogenase [NAD(+)] (Homo sapiens), P15428 | purified HPGD, NADH fluorescence kinetic, PGE2 substrate | Potency, µM, inactives show top-dose activity change, negative = inhibition, most hits filed as inhibitors | actives 4.3% (n = 150,000)
Target sequence (P15428 whole entry, looked up): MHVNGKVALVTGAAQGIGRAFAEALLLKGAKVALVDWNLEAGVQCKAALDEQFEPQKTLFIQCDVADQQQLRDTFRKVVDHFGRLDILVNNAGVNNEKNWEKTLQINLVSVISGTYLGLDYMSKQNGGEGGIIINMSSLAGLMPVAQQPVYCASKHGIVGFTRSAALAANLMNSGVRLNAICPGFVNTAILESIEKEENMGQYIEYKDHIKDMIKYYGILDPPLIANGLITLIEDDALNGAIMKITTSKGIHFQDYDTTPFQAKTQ
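NADH formation kinetics: reaction with 30 uM PGE2 and 1 mM NAD+ (final), 20 nM enzyme, Tris-HCl pH 8 with Tween 20, after 15 min compound preincubation at room temperature. Fluorescence change, last versus first of five reads.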
Tau ThT inhib = qHTS for Inhibitors of Tau Fibril Formation, Thioflavin T Binding; AID 1460, 2008; recombinant tau K18 P301L, heparin-induced fibrillization, ThT fluorescence; Microtubule-associated protein tau (Homo sapiens), P10636; Potency, µM (doses to about 57.4 µM), for inactives: top-dose activity, negative = inhibition, actives largely listed as inhibitors; actives 2.1% (n = 270,000); active means well fitted curve in the direction sought with a large enough effect; inconclusive means small, poorly fitted or top-dose-only effect, or another doubt; inactive means no such curve, though single readings can be large; an effect the other way counts as inactive or inconclusive; further: nearly all actives have a fitted effect of over 55% in size
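Fibril formation assay: tau K18 P301L at 15 uM with trace Alexa 594 label, heparin inducer 20 uM, pH 7 sodium acetate buffer, 37 C for 6 hr; endpoint ThT signal.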
Active calls of the source: *; u = inconclusive; x = not tested or not shown; [ ] = another dose, or the depositor's remark. Unless noted, the call rests on the fitted dose curve; in most records, active means well fitted inhibition curve with a large enough effect (not every such curve was filed as active); inconclusive means small, poorly fitted or top-dose-only effect, or another doubt; inactive means no such curve, though single readings can be large or run the other way. Unless noted, on the % scale 0 is the no-effect control and ±100 the full control effect; potency means the concentration at half of the fitted maximal effect.

SMILES	KDM4E inh	ALDH1A1 inh	Tau fibril FP	Tau fluor counter	HPGD block	Tau ThT inhib
CCCOc1ccc([N+](=O)[O-])cc1C1NC(=S)NC(c2ccccc2)=C1C(=O)OCC (stereo not given)	-2%	u	3%	-16%	-3%	-4%
Cn1ncc([N+](=O)[O-])c1C(=O)Nc1ccc(-c2nc3ccccc3o2)cc1	-2%	-1%	4%	-11%	x	-14%
C[n+]1c2n(c3ccccc31)N=C(c1ccc(Br)cc1)CS2	-6%	18µM*	u	-13%	-6%	u
Cc1csc(Nc2ccccc2)n1	5%	-8%	0%	-4%	x	-6%
CC(=O)NC(Cc1ccccc1C)C(=O)NC1CCN(C(=O)c2cccc(C)c2)CC1 (stereo not given)	-25%	20µM*	6%	4%	x	-1%
Cc1nc(SCc2cccc(F)c2)c2oc3ccccc3c2n1	11%	x	-3%	-24%	x	u
COc1cc(Nc2nc3ccc(Cl)cc3nc2-n2nc(C)cc2C)cc(OC)c1	x	x	-18%	-27%	x	5%
Cn1c(CO)cnc1SCC(=O)c1ccc(Cl)cc1	1%	22µM*	u	-1%	x	-5%
CCOc1ccc(C(Nc2cccnc2)c2cc(Cl)c3cccnc3c2O)cc1 (stereo not given)	-18%	1.3µM*	-2%	-6%	x	-5%
O=c1[nH]c(SCc2ccc(F)cc2Cl)nc2ccccc12	5%	6%	-4%	-12%	x	-5%
CC(=O)Nc1ccc(Nc2nc(C)c([N+](=O)[O-])c(Nc3ccc(NC(C)=O)cc3)n2)cc1	2%	-3%	u	-21%	-4%	13µM*
COC(=O)C1NN=C(C(=O)c2ccc(Cl)cc2)C1c1ccc(OC)cc1 (stereo not given)	-1%	25µM*	-6%	-19%	-18%	-17%
Clc1ccc(-c2csc(N/N=C\c3cccnc3)n2)cc1	-1%	8%	1%	u	-15%	u
CC(=O)Nc1ccccc1O	-10%	6%	4%	-8%	-6%	-12%
Cc1nc(OCc2ccccc2)c2sc3nc4c(cc3c2n1)COC(C)(C)C4	-22%	u	8%	-5%	u	-8%
N=C1/C(=C/c2coc3ccccc3c2=O)C(=O)N=C2SC(c3ccco3)=NN12	u	x	-10%	-19%	x	u
O=C(NCc1ccco1)c1ccc(Oc2ccccc2)cc1	-1%	u	2%	-18%	28µM*	-9%
COc1ccc(C=C2C(=O)c3ccccc3C2=O)cc1O	-25%	0.89µM*	-6%	-30%	x	8.9µM*
CC(Oc1ccccc1)C(=O)N1CCN(Cc2cc(=O)n3nc(-c4ccccc4Cl)sc3n2)CC1 (stereo not given)	x	x	-5%	-1%	x	-1%
CCc1n(CC(O)COC2CCCCC2)c2ccccc2[n+]1C (stereo not given)	10µM*	u	-1%	-6%	x	-6%
NC(=S)N/N=C/c1coc2c(ccc3ccccc32)c1=O	0%	2.2µM*	-5%	-11%	-12%	u
Cc1cccc(N/N=C/c2ccccc2O)c1	-10%	25µM*	u	16µM*[quencher]	u	u
Cc1ccc(S(=O)(=O)NCC2CCC(C(=O)NCCCOC(C)C)CC2)cc1 (stereo not given)	5%	0.71µM*	-7%	-6%	-25%	-4%
O=C1C=C(NC2=CC3OC(c4ccccc4)OCC3OC2=O)CCC1 (stereo not given)	6%	-9%	u	-10%	-10%	28µM*
COc1ccc(Cl)cc1N1C(=O)C2CCCN2C1c1ccc(F)cc1 (stereo not given)	1%	1%	3%	-3%	-8%	-4%
SMILES	KDM4E inh	ALDH1A1 inh	Tau fibril FP	Tau fluor counter	HPGD block	Tau ThT inhib
CC1(C)CC(=O)c2c(oc3cc4c(cc23)OCO4)C1	17%	7.9µM*	-1%	-15%	2.5µM*	-7%
CCOc1ccc(Br)cc1S(=O)(=O)Nc1cccc(S(=O)(=O)N(C)C)c1	-1%	20µM*	-7%	-17%	-7%	-6%
Nc1nc(C2CC2)c(Sc2sc(N)nc2C2CC2)s1	1%	0%	-8%	u	-12%	18µM*
Cc1nncn1-c1ccc(C(=O)Nc2cc(F)ccc2F)cc1	x	x	-3%	-6%	x	-6%
Cc1cc2c(cc1C)N(C(=O)CSc1nncn1C)C(C)(C)c1ssc(=S)c1-2	-8%	0%	4%	-22%	-11%	20µM*
CCn1c(=O)cc(SCC(=O)NCC2CCCO2)c2ccccc21 (stereo not given)	u	u	-11%	0%	u	-7%
Cc1nc2ccc(S(=O)(=O)NC(CC(C)C)C(=O)N3CCN(c4ccc(F)cc4)CC3)cc2s1 (stereo not given)	x	x	-1%	-22%	x	-17%
CCOC(=O)CC(=O)CSc1nc2ccccc2c(=O)n1-c1ccc(C(=O)N2CCOCC2)cc1	-10%	-10%	11%	3%	-11%	-7%
O=C(COc1ccccc1Cl)Nc1cc(-c2ccccc2F)nn1-c1ccccc1	x	x	-9%	15%	x	10%
Cc1cc(=O)c2c(O)c3c(O)cc(O)c4c5c(O)cc(O)c6c(O)c7c(=O)cc(C)c8c1c2c(c34)c(c65)c78	x	-5%	u	4.5µM*[quencher]	8.9µM*	14µM*
Cc1ccc(C)n1-c1sc2c(c1C(=O)O)CCCC2	-30%	28µM*	u	-23%	-21%	u
COc1ccc(OCCSc2nc3nc(C)cc(C)n3n2)cc1	4%	11%	-3%	-3%	x	-13%
CC(=O)Nc1cccc(NC(=O)c2sc3ncn(CC(=O)N4CCCCC4)c(=O)c3c2C)c1	-4%	0.89µM*	3%	4%	-27%	10%
COc1cccc(/C=N/NC(=O)c2cc3c(OC)cccc3[nH]2)c1OC	u	-2%	u	u	-27%	u
O=C(c1cc2ccccc2c(=O)o1)N1CCCCCC1	0%	u	0%	-2%	18µM*	-10%
COc1ccc(/C=N/Nc2ccc(C(=O)O)cc2)cc1Br	u	u	7%	u	x	7.1µM*
O=C(N/N=C/C1C(c2ccccc2)C1(Cl)Cl)c1cccc(Cl)c1 (stereo not given)	-3%	7.1µM*	5%	-16%	-20%	-16%

High-throughput results from PubChem BioAssay.
